Here are results for 13 molecules from PubChem BioAssay.

Activity calls are given as the source filed them.

One assay addresses Albumin (Bos taurus) (UniProt P02769). The assay is described as follows: bovine serum albumin binders on microarray, profiling panel, artefact control for SMM control protein annotation, biochemical, small-molecule microarray, Alexa647 label, 635/667 nm fluorescence (AID 1118).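 Also: score merges 667 nm emission intensity and signal-to-noise per printed compound spot.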 The conditions noted are these: BSA-A647 binding, fluorescence 635 nm, higher = more signal.
Assay [1] can be described thus: small-molecule microarray binders of probe aXIP, primary screen, biochemical, NeuroSMM set, 635/667 nm fluorescence (AID 1119).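 Also: probe is the protein aXip251-270 applied at 1 µg/mL to compound-printed slides; binding of probe to printed compounds measured as 667 nm fluorescence plus signal to noise.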 The conditions noted are these: higher = more signal, called active from +8 up or from −8 down.
The nature of assay [2]: small-molecule binders of probe aNOTCH3, primary screen, biochemical, small-molecule microarray, 635/667 nm fluorescence (AID 1120).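 Also: probe is a biotin-tagged antibody raised against NOTCH3 rather than NOTCH3 protein; score merges spot fluorescence near 667 nm with spot signal to noise.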 The conditions noted are these: higher = more signal.
A short description of assay [3]: small-molecule binders of probe aNOTCH2, primary screen, biochemical, small-molecule microarray, 635/667 nm fluorescence (AID 1121).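 Also: score merges feature fluorescence read at 667 nm with its signal to noise.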 The conditions noted are these: higher = more signal.
Assay [4] addresses Carbonic anhydrase 2 (Homo sapiens) (UniProt P00918). The assay is described as follows: CAII small-molecule binders, profiling panel, biochemical, small-molecule microarray, Alexa647-labelled CAII (AID 1122). The conditions noted are these: CAII-A647 binding fluorescence, higher = more signal.
Assay [5] can be described thus: COS7 lysate on small-molecule microarray, probe aHis, 635 nm (AID 1123).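 Also: z-score combines 667nm fluorescence intensity with signal-to-noise per printed compound spot.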 The conditions noted are these: COS7 cell lysate, fluorescence, higher = more signal.
The nature of assay [6]: compound binding in COS7 lysate, probe aLAP1, primary screen, cell lysate, small-molecule microarray (AID 1124).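 Also: lysate comes from COS7 cells expressing LAP1 and is applied at 0.3 µg/mL; score merges spot fluorescence near 667 nm with signal-to-noise over triplicate slides.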 The conditions noted are these: probe aLAP1, fluorescence, higher = more signal.
Another assay deals with Sam68 (KHDRBS1). The assay is described as follows: Sam68 small-molecule binders, primary screen, biochemical, small-molecule microarray, 635 nm fluorescence (AID 1125).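 Also: score merges 667 nm channel intensity with signal to noise over triplicate slides.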 The conditions noted are these: small-molecule microarray binding, higher = more signal.
For assay [7], the system named is Chordin-like protein 2 (CHRDL2). The assay is described as follows: CHRDL2 small-molecule binders, primary screen, biochemical, small-molecule microarray, 635 nm fluorescence (AID 1126).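 Also: printed compound slides probed with Chrdl2 protein at 4 µg/mL for 1 h at 4 C; score merges 667 nm emission intensity with signal to noise over three replicate slides.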 The conditions noted are these: small-molecule microarray binding, fluorescence 635 nm; higher = more signal.
The target in assay [8] is Concanavalin-A (Canavalia ensiformis) (UniProt P02866). The assay is described as follows: ConA small-molecule binders, primary screen, artefact control for SMM control protein annotation, biochemical, small-molecule microarray, Alexa647 label, 635 nm (AID 1127).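 Also: z combines 667 nm emission intensity with signal-to-noise across three replicate slides.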 The conditions noted are these: ConA-A647 binding fluorescence, higher = more signal.
Sequence of Concanavalin-A (Canavalia ensiformis) (P02866 whole entry, looked up): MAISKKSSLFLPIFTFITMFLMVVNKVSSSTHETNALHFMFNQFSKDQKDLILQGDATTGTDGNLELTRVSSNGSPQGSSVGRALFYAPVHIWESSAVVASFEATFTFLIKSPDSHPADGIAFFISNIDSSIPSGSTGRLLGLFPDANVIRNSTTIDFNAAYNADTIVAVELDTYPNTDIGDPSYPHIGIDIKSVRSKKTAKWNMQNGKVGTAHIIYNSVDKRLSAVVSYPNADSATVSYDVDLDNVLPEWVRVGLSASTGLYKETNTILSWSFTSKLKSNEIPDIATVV

Sequence of Albumin (Bos taurus) (P02769 whole entry, looked up): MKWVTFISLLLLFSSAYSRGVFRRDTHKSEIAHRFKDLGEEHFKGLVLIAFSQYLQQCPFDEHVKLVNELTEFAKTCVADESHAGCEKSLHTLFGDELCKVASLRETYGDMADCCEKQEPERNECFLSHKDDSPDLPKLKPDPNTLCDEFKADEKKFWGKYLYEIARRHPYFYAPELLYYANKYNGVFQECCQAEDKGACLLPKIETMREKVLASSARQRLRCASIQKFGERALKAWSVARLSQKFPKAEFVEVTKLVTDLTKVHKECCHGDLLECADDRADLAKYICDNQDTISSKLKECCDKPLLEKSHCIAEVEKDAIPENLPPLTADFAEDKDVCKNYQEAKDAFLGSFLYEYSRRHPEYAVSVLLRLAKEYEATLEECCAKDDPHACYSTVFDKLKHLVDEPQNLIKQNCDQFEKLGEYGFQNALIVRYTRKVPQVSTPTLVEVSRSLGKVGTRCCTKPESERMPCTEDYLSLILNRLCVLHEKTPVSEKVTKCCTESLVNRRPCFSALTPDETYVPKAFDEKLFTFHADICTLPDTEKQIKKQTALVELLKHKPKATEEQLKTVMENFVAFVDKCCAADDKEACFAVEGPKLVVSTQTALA

As to `COCCCNC(=O)[C@@]1(Cc2ccccc2I)c2ccccc2C(=O)N(Cc2ccccc2)[C@H]1c1ccc(CO)cc1`, the composite z-score is -1.09 in the assay with Albumin (Bos taurus); -0.265 in assay [2]; -0.162 in assay [3]; 0.574 in [4]; 0.817 in [5]; -0.665 in [6]. Further, the composite z-score was 0.337 in the assay on Sam68 (KHDRBS1), -1.47 in assay [7] and -1.3 in assay [8]. Also, the composite Z-score in assay [1] was -0.0662 (inactive).
For the molecule `Cc1c(NC(=O)/C(C#N)=C/C=C/c2ccccc2)c(=O)n(-c2ccccc2)n1C`, the composite z-score with Albumin (Bos taurus) is 0.566; in assay [2], 0.0859; in assay [3], 0.136; in assay [4], 0.682; in assay [5], 0.811; in [6], -0.195. Moreover, the composite z-score with Sam68 (KHDRBS1) was -0.144; in assay [7], 0.427; in assay [8] it was 0.802. Besides, the composite Z-score in [1] is 0.54 (inactive).
Regarding `CN(C)CCCC[C@@H]1NC(=O)[C@@H]2C[C@H](C(=O)NCCCCCN)[C@H](c3ccc(O)cc3)N2C1=O`, the composite z-score in the assay with Albumin (Bos taurus) was 0.932; in assay [2] it was 0.0229; in [3], -0.0478; in assay [4], 0.462; in [5], 0.984; in assay [6], 0.443. Moreover, the composite z-score in the assay with Sam68 (KHDRBS1) was 1; in assay [7] it was -1.76; in [8] it was 1.1. Besides, the composite Z-score in assay [1] is 0.351 (inactive).
For `[N-]=[N+]=NCc1ccccc1[C@H]1OC(c2ccc(OCCCO)cc2)=N[C@@]1(Cc1ccccc1)C(=O)O`, the composite z-score in the assay with Albumin (Bos taurus) is 0.179; in assay [2], 0.102; in assay [3], -0.106; in [4] it was 0.63; in assay [5] it was 1.05; in assay [6] it was -0.289. Besides, the composite z-score with Sam68 (KHDRBS1) was 1.13; in [7], -0.469; in assay [8], 1.11. The composite Z-score in assay [1] is -0.365 (inactive).
`CC(C)(C)OC(=O)CC[C@]1(C(=O)NCC(O)CO)N=C(c2ccc(OCCCO)cc2)O[C@H]1c1ccccc1CN=[N+]=[N-]` (stereo not given in full): the composite z-score with Albumin (Bos taurus) came out at 0.906; in [2], 0.883; in assay [3], 0.382; in [4], 0.747; in [5] it was 2.82; in assay [6], 1.58. Also, the figures for the composite z-score (in the assay on Sam68 (KHDRBS1); in assay [7]; in assay [8]) were 1.16, 0.0916 and 1, respectively. Further, the composite Z-score in assay [1] is 1.27 (inactive).
Regarding `CO[C@H]1O[C@H](CO)[C@@H](OC(=O)Nc2cccc(F)c2)[C@H](OC(=O)Nc2ccccc2-c2ccccc2)[C@@H]1OC(=O)Nc1ccccc1-c1ccccc1`, the composite z-score in the assay with Albumin (Bos taurus) was 0.914; in assay [2], 0.0479; in assay [3] it was -0.0041; in assay [4], 0.385; in assay [5] it was 2.56; in assay [6], 1. Besides, the composite z-score with Sam68 (KHDRBS1) is 1.3; in assay [7], -0.262; in [8], 1.23. Also, in [1], the composite Z-score is -0.116 (inactive).
On to `O=C1C2C=CC(C(O)c3ccc(-c4ccccc4)s3)N(Nc3ccccc3F)C2C(=O)N1c1ccccc1` (stereo not given), for which the composite z-score came out at 0.822 in the assay with Albumin (Bos taurus); 0.113 in assay [2]; 0.149 in [3]; 0.69 in [4]; 2.09 in assay [5]; 0.335 in assay [6]. For the same molecule, the composite z-score in the assay with Sam68 (KHDRBS1) was 1.29; in assay [7], -0.0798; in assay [8], 1.12. Besides, in [1], the composite Z-score was 0.446 (inactive).
Consider `O=C1OCCC=C[C@H]2OC34C=CCN(CCN5CCOCC5)C(=O)[C@H]3N(CCO)C(=O)[C@@H]4C12` (stereo not given in full), for which the composite z-score was -0.188 in the assay with Albumin (Bos taurus); 0.16 in [2]; -0.202 in assay [3]; 0.72 in assay [4]; -0.219 in assay [5]; -0.193 in assay [6]. For the same molecule, the figures for the composite z-score (in the assay with Sam68 (KHDRBS1); in assay [7]; in assay [8]) were -1.08, 0.112 and -0.916, respectively. Also, the composite Z-score in [1] is -0.7 (inactive).
For the molecule `CCOC1=C2C(c3ccc(C)cc3)N(S(=O)(=O)c3ccc(C)cc3)CC2n2c(=O)n(-c3ccccc3)c(=O)n2C1` (stereo not given), the composite z-score is 0.495 with Albumin (Bos taurus); 0.125 in assay [2]; -0.0276 in [3]; 0.639 in assay [4]; 2.65 in [5]; 0.91 in assay [6]. In addition, the composite z-score came out at 1.35 in the assay on Sam68 (KHDRBS1), 0.339 in assay [7] and 1.14 in assay [8]. In assay [1], the composite Z-score was 0.193 (inactive).
As for `Cc1cc(C)c(C(O)C2C=CC3C(=O)NC(=O)C3N2Nc2ccccn2)c(C)c1` (stereo not given), the composite z-score in the assay with Albumin (Bos taurus) came to 0.63; in [2], 0.148; in assay [3] it was 0.139; in assay [4] it was 0.422; in [5], 1.09; in assay [6], 0.751. The values for the composite z-score (with Sam68 (KHDRBS1); in assay [7]; in assay [8]) were 0.785, -0.907 and 0.049, respectively. For the same molecule, in [1], the composite Z-score is -0.0521 (inactive).
As for `CCCC[C@H]1OB(O)C[C@H]2C1=C(C)Cn1c(=O)n(-c3ccccc3)c(=O)n12`, the composite z-score with Albumin (Bos taurus) was 0.242; in assay [2], -0.236; in assay [3], -0.177; in assay [4] it was -0.159; in [5], 0.549; in assay [6], 0.144. The composite z-score with Sam68 (KHDRBS1) was determined as 0.401; in assay [7], 0.77; in assay [8], 0.0577. The composite Z-score in assay [1] is -0.426 (inactive).
Regarding `C=C(COC)C(=O)CC[C@@H](OC(=O)c1ccccc1-c1ccccc1C(=O)O)c1ccc(CO)o1`, the composite z-score with Albumin (Bos taurus) is -0.651; in assay [2] it was -0.154; in assay [3], -0.0817; in [4], 0.309; in assay [5], 1.77; in [6], 0.447. Moreover, the composite z-score in the assay on Sam68 (KHDRBS1) is 0.504; in [7], 1.24; in [8], 0.865. Also, the composite Z-score in assay [1] is 0.082 (inactive).
Consider `C=C(CCCC)C(=O)CC[C@@H](OC(=O)c1ccccc1-c1ccccc1C(=O)O)c1ccc(CO)o1`, for which the composite z-score in the assay with Albumin (Bos taurus) was 0.26; in assay [2], 0.135; in [3] it was -0.0028; in assay [4], 0.549; in assay [5] it was 0.413; in [6], 0.941. Further, the values for the composite z-score (with Sam68 (KHDRBS1); in assay [7]; in [8]) were 1.18, 0.593 and 0.786, respectively. Further, in assay [1], the composite Z-score is -0.27 (inactive).
